Reference: the supplement of paper PMC3334620
Over roughly 33,000 sequences, “E-score (-0.5 to 0.5)” has its median near -0.0059; the highest 2% begin near 0.26. The sample as a whole holds a higher share of the highest values than the screen did.

target: T1, Cin5 (UniProt P40917); assay: PBM E-score (8-mer binding enrichment) (E-score (-0.5 to 0.5)); higher = stronger / more preferred TF binding; settings: protein concentration: 100 nM; construct: GST-full length
T1 sequence: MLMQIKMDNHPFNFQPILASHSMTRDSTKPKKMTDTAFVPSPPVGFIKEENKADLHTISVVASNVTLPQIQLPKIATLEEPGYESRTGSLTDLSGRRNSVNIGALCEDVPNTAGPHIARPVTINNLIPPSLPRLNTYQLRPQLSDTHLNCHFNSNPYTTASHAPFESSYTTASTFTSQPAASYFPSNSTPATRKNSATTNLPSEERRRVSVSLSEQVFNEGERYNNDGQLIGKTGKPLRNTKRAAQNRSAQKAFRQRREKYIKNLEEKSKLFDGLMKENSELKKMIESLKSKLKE
How it was run: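 Yeast transcription factors carrying a GST tag, as full-length proteins or DNA-binding domains, were produced by PURExpress in vitro transcription/translation. About 100-200 nM protein was applied to universal all-10-mer Agilent arrays, double-stranded by primer extension on fresh or once-stripped slides. Bound protein was detected with fluorescent anti-GST, and scans were normalised with masliner. The Universal PBM Analysis Suite gave each ungapped eight-base word, pooled with its reverse complement, an E-score, a modified Wilcoxon-Mann-Whitney statistic.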

Point of comparison: AATATATT, “PBM E-score” value 0.363. Against it:
- AATTACAT — lower, 0.322
- GATTACAC — lower, 0.233
- GATTACGA — higher, 0.434
- CATTACGC — lower, 0.0481
- AATTACGG — lower, 0.141
- AATTACAC — lower, 0.0804
- AATTACGC — lower, 0.073
- GATTACGC — lower, 0.301
- GGTTACGA — lower, 0.0792
- AATTACAG — lower, 0.107
- AATTACGT — lower, 0.278
- TATTACGA — lower, 0.257
- ACTCTTGC — lower, -0.108
- GACGGTCC — lower, -0.201
- CATGGCGA — lower, -0.0534
- CGGTGGTC — lower, -0.098
- ATGTCCAA — lower, 0.0429
- CATTACGA — lower, 0.127
- AATTACCA — lower, 0.187
- AATTACGA — lower, 0.313
- CTCAGATC — lower, 0.0619
- AGTGAGTA — lower, 0.284
- AGTGAGTG — lower, -0.0867
- ATTGAGTC — lower, 0.103
- ATTGAGTA — lower, 0.262
- GTTGAGTA — lower, 0.0846
- CGTGAGTA — lower, 0.0731
- AAGCAACA — lower, 0.162
- CATAAAGA — lower, 0.104
- CGCATCGA — lower, 0.182
- ATAACGCC — lower, 0.0372
- AGTAAGCA — lower, 0.283
- AGTAAGCG — lower, 0.354
- ACTAAGCG — lower, 0.149
- AGTAAGGG — lower, 0.0482
- GGTAAGCA — lower, 0.318
- GGTAAGAA — lower, 0.011
- ACTAAGCA — lower, 0.241
- AGTAAGTA — lower, 0.227
- GGTAAGGA — lower, -0.153
- AGAGCTTG — lower, -0.0623
- CAAGACCA — lower, -0.0752
- AGAGATCT — lower, -0.171
- CATCTCAC — lower, 0.0306
- AATCTCAA — lower, 0.184
- CATCTCAA — lower, 0.0545
- TATCTCAA — lower, 0.261
- GATCTCAA — lower, 0.112
- CATCTCAG — lower, 0.268
- GTGGCTAA — lower, 0.181
- ACTTCATC — lower, -0.0118
- CTCAACAA — lower, 0.197
- ACCTCATC — lower, 0.0947
- AGGTGAAT — lower, 0.099
- AAGACAAC — lower, 0.274
- CAGACAAC — lower, 0.0843
- AAGACAAG — lower, -0.0281
- GACCGCGA — lower, -0.129
- TCACGTAA — lower, 0.322
- CCACGTAA — lower, 0.165
- ACACGTAG — lower, -0.151
- ACACGTAC — lower, -0.0415
- ACACGTAA — lower, 0.3
- GCACGTAA — lower, -0.00694
- GCTCTTAA — lower, -0.0595
- CGGCTAAG — lower, -0.025
- CGTGCGGC — lower, -0.139
- AAAATCGC — lower, 0.0818
- TATGGCCA — lower, 0.0804
- ACCTAGAC — lower, -0.126
- GACTCTCC — lower, -0.189
- AATGCGGT — lower, -0.0647
- AATGCGGG — lower, 0.273
- AATGCGGC — lower, -0.00913
- TGCCCTAA — lower, -0.0446
- AAGTTGTC — lower, 0.127
- AAGTTGTG — lower, 0.265
- AAGTTGTA — lower, 0.178
- CCCATCGC — lower, 0.0166
- CCCCGACG — lower, -0.00202
- GATATCCA — lower, 0.183
- ATCGGAAA — lower, 0.0538
- ATCGGAAT — lower, 0.151
- ATCGGAAC — lower, 0.267
- CGTTCAAC — lower, 0.0923
- AATAAGCG — lower, 0.109
- CATAAGGG — lower, 0.1
- CATAAGCG — lower, 0.267
- CATAAGCA — lower, 0.336
- TATAAGCA — lower, 0.256
- CATAAGCC — lower, 0.245
- AATAAGCA — lower, 0.176
- GATAAGCC — lower, 0.0299
- GATAAGCA — lower, 0.275
- CCCTGTGC — lower, -0.18
- CCTCGGGA — lower, -0.13
- GTAGACCA — lower, -0.101
- GCCAAGGA — lower, -0.199
- CCGGCGTC — lower, -0.0574
- TCAGTGGA — lower, -0.093
- TATATATA — higher, 0.369
- GACATAAA — lower, 0.239
- GACATAAC — lower, 0.276
- AACATAAA — lower, 0.0668
- TATATAGA — lower, 0.238
- CATATATC — lower, 0.102
- CATATATG — lower, 0.114
- TATATACA — lower, 0.187
- TACATAAA — lower, 0.323
- CACATAAC — lower, -0.00529
- CACATAAA — lower, 0.183
- CATATATA — lower, 0.322
- CCAGTCCC — lower, -0.0959
- ATGTACAA — lower, 0.0216
- ACCTTAGA — lower, 0.0107
- AGGTATCC — lower, 0.0225
- AACGCACT — lower, -0.037
- TGACTCCA — lower, -0.17
- CCTTCGTC — lower, -0.106
- ACTATAGT — lower, 0.174
- CGAGCATC — lower, 0.0462
- GGAGGATA — lower, -0.0068
- GCACTTTA — lower, -0.0367
- GATATATC — lower, 0.1
- GATATACA — lower, 0.138
- CATATAAA — lower, 0.138
- CACATACA — lower, 9e-05
- GACATACA — lower, 0.314
- GTTATAAA — lower, 0.198
- GATATAAA — lower, 0.0539
- TACATACA — lower, 0.238
- TTTATAAA — lower, 0.259
- CTTATAAA — lower, 0.154
- GATATATA — lower, 0.266
- TATATAAA — lower, 0.283
- ACGTCGAT — lower, 0.105
- AACCCTGC — lower, -0.0766
- CGCGAATC — lower, 0.0184
- TTCTCAAA — lower, 0.15
- AGGGCCAA — lower, -0.313
- GCCCAGTA — lower, -0.0745
- AGGAGACC — lower, -0.201
- GGTGATTA — lower, 0.213
- CGTGATGA — lower, -0.0266
- CGTGATTC — lower, -0.0445
- AGTGATTC — lower, -0.0118
- CGTGATTA — lower, 0.273
- AGTGATTA — lower, 0.275
- CAAGAATC — lower, 0.133
- AGCGGTAT — lower, 0.158
- GTACTAAA — lower, 0.0965
- ATACTACC — lower, -0.0132
- ATACTACA — lower, 0.285
- CTACTACA — lower, 0.173
- ATACTAAA — lower, 0.265
- ATACTAAC — lower, 0.166
- CTACTAAA — lower, -0.0525
- ATACTAAG — lower, 0.012
- TTACTAAA — lower, 0.266
- ACTTCCCG — lower, -0.0152
- CGGAGGAG — lower, -0.182
- AGGAAAAG — lower, 0.0753
- GGACCTGA — lower, -0.107
- CGACGAAG — lower, -0.0192
- AATATAGA — lower, 0.186
- CATATAGG — lower, 0.0225
- ACTATAGG — lower, -0.0568
- AATATAAG — lower, 0.276
- AATATATG — lower, 0.248
- CATATAAG — lower, 0.0464
- AATATATA — lower, 0.18
- AATATAGG — lower, 0.317
- AATATAAT — lower, 0.177
